# Results as given in ChEMBL document CHEMBL3988442, “University of Dundee, Small-Polar-MMV Screening Library” (2021).
# For some assays here: Measured potencies and affinities stand elsewhere.
# Experiments:
# Parameters in all cases: scale not given: direction of the effect not stated beside the values
# [1] = target: Protein translocase subunit SecA (Escherichia coli (strain K12)) (UniProt P10408); experiment: Assay to Identify E. coli SecA ATPase Inhibitors; format: functional; settings: 30 µM
# Protein translocase subunit SecA (Escherichia coli (strain K12)), sequence (P10408 whole entry): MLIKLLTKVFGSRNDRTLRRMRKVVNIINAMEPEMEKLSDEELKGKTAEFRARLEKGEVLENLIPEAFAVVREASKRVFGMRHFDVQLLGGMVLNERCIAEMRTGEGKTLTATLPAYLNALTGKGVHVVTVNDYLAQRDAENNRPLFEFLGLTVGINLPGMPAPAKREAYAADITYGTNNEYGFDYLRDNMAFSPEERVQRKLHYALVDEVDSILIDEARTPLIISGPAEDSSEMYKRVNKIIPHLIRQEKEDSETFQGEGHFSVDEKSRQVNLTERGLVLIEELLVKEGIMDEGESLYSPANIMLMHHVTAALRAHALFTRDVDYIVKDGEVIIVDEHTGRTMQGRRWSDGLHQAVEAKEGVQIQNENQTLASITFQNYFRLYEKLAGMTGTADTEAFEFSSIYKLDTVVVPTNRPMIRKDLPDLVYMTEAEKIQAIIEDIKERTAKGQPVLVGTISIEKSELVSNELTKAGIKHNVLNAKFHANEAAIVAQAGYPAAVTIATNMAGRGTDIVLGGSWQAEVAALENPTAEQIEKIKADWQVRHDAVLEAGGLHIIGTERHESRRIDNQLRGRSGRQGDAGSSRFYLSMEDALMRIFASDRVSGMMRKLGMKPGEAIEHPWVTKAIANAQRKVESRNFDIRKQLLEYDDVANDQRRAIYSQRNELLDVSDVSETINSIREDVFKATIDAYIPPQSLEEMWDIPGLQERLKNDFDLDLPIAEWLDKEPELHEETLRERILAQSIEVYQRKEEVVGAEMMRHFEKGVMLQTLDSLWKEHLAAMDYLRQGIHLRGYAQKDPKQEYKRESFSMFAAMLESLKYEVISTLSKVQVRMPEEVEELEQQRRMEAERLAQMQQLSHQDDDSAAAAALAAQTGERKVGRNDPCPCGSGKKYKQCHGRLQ
# [2] = target: T1, Ubiquitin-activating enzyme e1, putative (Leishmania donovani (strain BPK282A1)) (UniProt E9BSI1); experiment: Leishmania donovani Ubiquitin Activating Enzyme (LdE1); format: functional; settings: 30 µM
# T1 sequence (whole entry): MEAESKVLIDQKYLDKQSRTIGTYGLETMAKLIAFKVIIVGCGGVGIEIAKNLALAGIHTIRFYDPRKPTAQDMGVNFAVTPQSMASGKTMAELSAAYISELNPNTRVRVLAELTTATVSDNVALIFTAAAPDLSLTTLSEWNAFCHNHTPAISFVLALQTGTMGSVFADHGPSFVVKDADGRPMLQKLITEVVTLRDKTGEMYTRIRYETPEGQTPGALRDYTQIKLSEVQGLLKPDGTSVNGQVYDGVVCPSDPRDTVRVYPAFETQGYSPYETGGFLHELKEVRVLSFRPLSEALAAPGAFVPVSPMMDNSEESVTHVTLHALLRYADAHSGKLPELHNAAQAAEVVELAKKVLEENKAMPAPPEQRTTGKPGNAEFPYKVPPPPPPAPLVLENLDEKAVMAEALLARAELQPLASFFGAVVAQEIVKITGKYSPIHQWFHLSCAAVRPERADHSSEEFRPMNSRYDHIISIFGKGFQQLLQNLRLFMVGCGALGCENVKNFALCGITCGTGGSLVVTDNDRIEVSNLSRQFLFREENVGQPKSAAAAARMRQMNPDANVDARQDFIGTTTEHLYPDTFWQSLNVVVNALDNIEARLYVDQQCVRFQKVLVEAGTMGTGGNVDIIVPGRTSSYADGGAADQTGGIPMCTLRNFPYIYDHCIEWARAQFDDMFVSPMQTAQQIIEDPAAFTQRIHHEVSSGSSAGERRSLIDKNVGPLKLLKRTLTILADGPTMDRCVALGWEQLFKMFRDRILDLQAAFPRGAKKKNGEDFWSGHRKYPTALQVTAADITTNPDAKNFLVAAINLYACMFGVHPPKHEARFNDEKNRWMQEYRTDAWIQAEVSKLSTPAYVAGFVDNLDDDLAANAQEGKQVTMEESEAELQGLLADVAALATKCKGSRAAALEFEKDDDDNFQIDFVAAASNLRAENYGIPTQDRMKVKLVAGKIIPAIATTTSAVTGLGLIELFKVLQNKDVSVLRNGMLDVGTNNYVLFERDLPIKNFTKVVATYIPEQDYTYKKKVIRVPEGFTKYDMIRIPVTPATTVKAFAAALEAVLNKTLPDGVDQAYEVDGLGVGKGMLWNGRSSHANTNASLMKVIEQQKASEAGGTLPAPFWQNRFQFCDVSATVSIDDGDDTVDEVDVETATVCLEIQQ
# [3] = target: AMP-activated protein kinase, AMPK (Homo sapiens) (UniProt P54646+O43741+P54619+Q9UGJ0+Q9Y478+Q13131+Q9UGI9); experiment: AMP-dependent Kinase enzyme assay. An in vitro enzyme assay that detects ADP turnover that is directly proportional to AMPK activity. This uses naive AMPK that is activated during the assay with MK-8722; format: functional; settings: 30 µM
# [4] = target: Sialic acid-binding Ig-like lectin 9 (Homo sapiens) (UniProt Q9Y336); experiment: Hs-Siglec9 ALPHAscreen SOP 20170721; settings: 10 µM
# Sialic acid-binding Ig-like lectin 9 (Homo sapiens), sequence (Q9Y336 whole entry): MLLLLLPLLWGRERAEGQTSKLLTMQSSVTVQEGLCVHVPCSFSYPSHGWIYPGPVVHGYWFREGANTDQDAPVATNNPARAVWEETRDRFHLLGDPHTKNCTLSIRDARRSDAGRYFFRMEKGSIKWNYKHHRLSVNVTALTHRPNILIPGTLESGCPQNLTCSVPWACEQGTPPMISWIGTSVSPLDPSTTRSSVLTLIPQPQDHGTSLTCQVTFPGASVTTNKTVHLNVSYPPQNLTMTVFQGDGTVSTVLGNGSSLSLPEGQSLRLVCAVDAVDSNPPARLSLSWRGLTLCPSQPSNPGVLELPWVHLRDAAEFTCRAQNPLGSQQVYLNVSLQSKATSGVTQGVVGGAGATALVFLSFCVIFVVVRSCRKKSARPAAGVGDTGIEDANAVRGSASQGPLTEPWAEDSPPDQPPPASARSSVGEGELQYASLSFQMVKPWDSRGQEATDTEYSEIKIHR
# Trypanosoma cruzi = experiment: Trypanosoma cruzi phosphomannomutase and mannose-1-phosphate guanylyltransferase assay; format: functional; settings: 10 µM
# [5] = target: T2, Arginase-2, mitochondrial (Homo sapiens) (UniProt P78540); experiment: in vitro enzyme assay to detect the production of urea directly proportional to the activity of Arginase II; format: functional; settings: 33.3 µM; note: in the data most compounds retested in dose-response had high values
# T2 sequence (whole entry): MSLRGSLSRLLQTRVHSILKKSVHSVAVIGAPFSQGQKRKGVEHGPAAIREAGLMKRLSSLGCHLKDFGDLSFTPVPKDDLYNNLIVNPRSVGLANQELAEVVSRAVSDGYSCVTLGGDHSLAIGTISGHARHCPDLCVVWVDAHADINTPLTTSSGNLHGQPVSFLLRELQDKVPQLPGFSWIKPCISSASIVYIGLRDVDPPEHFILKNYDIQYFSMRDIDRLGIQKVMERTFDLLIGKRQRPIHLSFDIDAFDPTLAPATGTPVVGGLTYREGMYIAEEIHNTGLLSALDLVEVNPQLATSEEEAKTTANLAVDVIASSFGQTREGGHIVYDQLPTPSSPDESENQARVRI
# [6] = target: T3, Proteasome subunit beta (Trypanosoma cruzi) (UniProt O96673); experiment: Trypanosoma cruzi proteasome chymotrypsin-like activity (TcProtChymo) assay.; note: in the data most compounds retested in dose-response had high values; format: functional; settings: 9.37 µM
# T3 sequence (whole entry): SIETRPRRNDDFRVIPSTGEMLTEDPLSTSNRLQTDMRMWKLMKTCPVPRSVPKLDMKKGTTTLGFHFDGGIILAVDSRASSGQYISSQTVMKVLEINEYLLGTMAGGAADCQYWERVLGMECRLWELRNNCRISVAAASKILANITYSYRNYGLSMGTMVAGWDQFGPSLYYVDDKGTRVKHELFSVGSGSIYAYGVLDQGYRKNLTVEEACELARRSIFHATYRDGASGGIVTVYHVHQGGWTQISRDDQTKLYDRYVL
# Homo sapiens = species: Homo sapiens; experiment: To identify inhibition of the IFN signalling (Jak-Stat) pathway via expression of an eGFP reporter gene under the control of an IFN-stimulated response element (ISRE) containing MxA promoter.; format: functional; settings: 30 µM
# [7] = target: T4, Tyrosyl-tRNA synthetase, putative (Trypanosoma cruzi (strain CL Brener)) (UniProt Q4DSP6); experiment: Trypanosoma cruzi tyrosyl tRNA synthetase (TcYRS) _High Tyrosine SOP; format: functional; settings: 30 µM; note: in the data most compounds retested in dose-response had high values
# T4 sequence (whole entry): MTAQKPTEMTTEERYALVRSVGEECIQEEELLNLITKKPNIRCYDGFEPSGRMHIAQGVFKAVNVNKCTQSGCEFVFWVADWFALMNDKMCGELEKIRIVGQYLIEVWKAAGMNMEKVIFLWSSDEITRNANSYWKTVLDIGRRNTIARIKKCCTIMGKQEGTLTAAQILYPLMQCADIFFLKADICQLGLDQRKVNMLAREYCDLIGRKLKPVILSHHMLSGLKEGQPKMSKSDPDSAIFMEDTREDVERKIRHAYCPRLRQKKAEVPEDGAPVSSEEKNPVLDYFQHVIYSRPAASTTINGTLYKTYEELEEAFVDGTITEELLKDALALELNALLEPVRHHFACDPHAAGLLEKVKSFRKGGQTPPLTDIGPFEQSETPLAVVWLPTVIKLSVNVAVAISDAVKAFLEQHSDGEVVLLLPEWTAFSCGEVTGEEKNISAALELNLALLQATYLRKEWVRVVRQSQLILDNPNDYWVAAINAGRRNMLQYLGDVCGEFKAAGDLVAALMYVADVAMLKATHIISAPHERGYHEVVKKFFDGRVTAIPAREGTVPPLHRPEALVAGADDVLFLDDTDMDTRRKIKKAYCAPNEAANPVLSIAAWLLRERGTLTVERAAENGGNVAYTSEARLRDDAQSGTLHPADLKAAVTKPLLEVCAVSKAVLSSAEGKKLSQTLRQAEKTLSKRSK
# [8] = target: T4, Tyrosyl-tRNA synthetase, putative (Trypanosoma cruzi (strain CL Brener)); experiment: Trypanosoma cruzi tyrosyl tRNA synthetase (TcYRS) SOP; format: functional; settings: 30 µM
# [9] = target: Chromo domain-containing protein 1 (Saccharomyces cerevisiae (strain ATCC 204508 / S288c) (Baker's yeast)) (UniProt P32657); experiment: ScCHD-1 Enzyme Inhibition Assay; format: functional; settings: 30 µM; note: in the data most compounds retested in dose-response had high values
# Chromo domain-containing protein 1 (Saccharomyces cerevisiae (strain ATCC 204508 / S288c) (Baker's yeast)), sequence (P32657 whole entry, the tested form may be a part): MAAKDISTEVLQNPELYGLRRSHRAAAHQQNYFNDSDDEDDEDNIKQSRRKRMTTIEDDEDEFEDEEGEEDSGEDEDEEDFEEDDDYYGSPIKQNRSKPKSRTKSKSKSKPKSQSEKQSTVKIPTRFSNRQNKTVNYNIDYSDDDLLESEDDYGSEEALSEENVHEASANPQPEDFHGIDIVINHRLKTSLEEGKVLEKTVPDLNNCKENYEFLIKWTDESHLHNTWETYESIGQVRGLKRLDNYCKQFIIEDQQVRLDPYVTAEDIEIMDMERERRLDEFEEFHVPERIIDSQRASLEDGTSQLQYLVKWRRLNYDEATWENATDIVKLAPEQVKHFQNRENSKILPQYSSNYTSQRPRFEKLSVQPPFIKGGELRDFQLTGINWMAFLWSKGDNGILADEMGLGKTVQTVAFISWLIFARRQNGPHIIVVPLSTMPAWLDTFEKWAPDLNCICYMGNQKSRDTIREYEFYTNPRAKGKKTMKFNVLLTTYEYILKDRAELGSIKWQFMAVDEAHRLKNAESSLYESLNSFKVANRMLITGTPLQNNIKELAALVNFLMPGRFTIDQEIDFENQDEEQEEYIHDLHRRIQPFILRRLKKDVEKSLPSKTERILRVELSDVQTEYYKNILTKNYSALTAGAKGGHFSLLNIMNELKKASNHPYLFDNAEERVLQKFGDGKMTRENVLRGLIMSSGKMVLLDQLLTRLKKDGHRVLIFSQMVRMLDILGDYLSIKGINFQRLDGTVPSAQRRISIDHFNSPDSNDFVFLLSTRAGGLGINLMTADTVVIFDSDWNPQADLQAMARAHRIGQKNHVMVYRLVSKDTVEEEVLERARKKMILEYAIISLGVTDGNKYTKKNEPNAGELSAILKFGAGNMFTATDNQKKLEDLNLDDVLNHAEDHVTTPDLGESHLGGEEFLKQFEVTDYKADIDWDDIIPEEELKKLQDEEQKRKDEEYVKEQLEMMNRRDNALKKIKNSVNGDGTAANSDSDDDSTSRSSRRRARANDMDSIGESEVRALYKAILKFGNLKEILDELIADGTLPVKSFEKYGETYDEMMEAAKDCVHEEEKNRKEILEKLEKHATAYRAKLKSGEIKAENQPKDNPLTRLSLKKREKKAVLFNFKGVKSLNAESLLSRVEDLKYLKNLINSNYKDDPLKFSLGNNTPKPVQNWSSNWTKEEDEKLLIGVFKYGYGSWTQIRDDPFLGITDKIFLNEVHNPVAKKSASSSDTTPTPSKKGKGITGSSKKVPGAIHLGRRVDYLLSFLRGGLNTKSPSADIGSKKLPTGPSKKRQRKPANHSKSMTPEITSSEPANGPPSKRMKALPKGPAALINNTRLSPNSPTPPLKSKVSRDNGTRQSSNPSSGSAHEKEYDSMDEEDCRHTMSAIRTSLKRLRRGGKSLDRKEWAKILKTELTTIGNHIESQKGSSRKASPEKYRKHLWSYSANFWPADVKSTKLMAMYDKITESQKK
Structure (SMILES),Percent Effect [1],Percent Effect [2],Percent Effect [3],Percent Effect [4],Percent Effect (Trypanosoma cruzi),Percent Effect [5],Percent Effect [6],Percent Effect (Homo sapiens),Percent Effect [7],Percent Effect [8],Percent Effect [9]
COc1cccc(S(=O)(=O)CCN2CCCN(C(C)=O)CC2)c1,-0.358%,5.33%,-1.44%,13.1%,6.13%,24%,1.22%,18.5%,1.64%,6.17%,-15.8%
O=C(NCc1cc(=O)n2c(n1)CN(CC1CCOC1)CCC2)C1CC1 (configuration not stated),0.233%,2.74%,-1.09%,5.91%,6.35%,-0.399%,6.76%,-4.97%,3.12%,11.1%,-3.69%
Cc1nc(C2CCCN2C(=O)c2ccccc2)ncc1C(N)=O (configuration not stated),-3.32%,10.7%,3.14%,7.6%,1.97%,-3.96%,3.79%,22.3%,5.32%,14.1%,-6.6%
Cc1csc(N2CCCN(C(=O)C(C)n3ccnc3)CC2)n1 (configuration not stated),-4.19%,8.11%,5.77%,0.506%,6.78%,-2.77%,-0.718%,10.8%,5.94%,15.8%,1.79%
c1ccc(Cn2cc(CNC3CCc4ncnn4C3)cn2)cc1 (configuration not stated),-3.66%,6.33%,-0.419%,1.15%,0.923%,-3.66%,5.66%,4.51%,3.12%,10.1%,-19.2%
COCCCN(CCOC)C(=O)Nc1ccc(C)cc1C,-4.88%,-7.89%,-30.8%,-2.12%,-2.63%,3.55%,2.01%,-18.5%,-2.13%,-2.6%,6.01%
O=C(CCCc1ncc(-c2ccccc2)o1)N1CCN(CCO)CC1,-2.7%,20.2%,6.12%,-6.16%,-1.04%,3.04%,14.2%,6.15%,4.43%,13.9%,-3.58%
CC(C)CN1C(=O)c2ccc(C(=O)NCCc3c[nH]cn3)cc2C1=O,-1.59%,-1.33%,14.6%,3.62%,-7.07%,-9.68%,8.87%,-4.06%,5.29%,5.13%,-5.85%
CCc1nc(NCC(=O)N2CCOCC2)c2c(n1)c(C)nn2CC,-2.78%,6.67%,0.5%,7.26%,-6.09%,-6.87%,10.7%,-5.15%,2.12%,5.13%,-5.78%
Cc1ccc(CNC(=O)N2CCCCC2CCNS(C)(=O)=O)cc1 (configuration not stated),-1.58%,2.7%,2.59%,-1.08%,-1.74%,-15.2%,12.6%,23.6%,2.65%,2.44%,-4.89%
CC(C#N)CSc1ccccc1NCC(=O)Nc1ccc(F)cc1 (configuration not stated),-7.84%,-5.48%,17.1%,-9.84%,-3.33%,1.82%,6.39%,3.15%,-8.6%,-10%,-0.597%
Cc1ccc(N2CC3(CCN(c4nccs4)C3)C2)nn1,0.227%,2.74%,1.72%,6.68%,-0.794%,0.798%,14%,0.564%,5.21%,11.1%,0.982%
Cc1cnn(CC(C)NCc2nc(-c3cccnc3)no2)c1 (configuration not stated),-6.08%,-1.39%,-14%,7.77%,-4.76%,-1.32%,13%,-8.09%,7.37%,5.13%,-1.42%
Cc1cc(C)nc(NC(=O)C(C)Oc2ccc3c(c2)OCO3)n1 (configuration not stated),-1.24%,5.2%,-2.31%,4.95%,5.21%,0%,19.6%,5.23%,8.6%,18.5%,-2.76%
CCCC1(CO)CCCN(c2ncccc2F)C1 (configuration not stated),-0.789%,5.41%,-4.77%,3.77%,-1.16%,-2.38%,14.8%,10.4%,5.82%,12.2%,-3.22%
COc1ccc2nnc(CCCC(=O)NCCC3=CCCCC3)n2n1,-0.326%,12%,-1.46%,-0.0396%,4.71%,-7.57%,12.2%,23.4%,7.41%,17.9%,-9.92%
CNC(=O)Nc1cc(-c2ccccc2C)nn1CCO,-4.2%,7.89%,-1.72%,-9.84%,-3.8%,-5.92%,17.2%,-9.47%,1.06%,0%,-7.09%
Cc1oc(C)c(C(=O)NCc2cccnc2N(C)C)c1C,-1.52%,13.2%,4.37%,-11.8%,-3.57%,-1.53%,5.35%,-12.2%,1.47%,12.2%,-9.19%
Cc1ccc(NS(=O)(=O)CC2=NC(=O)n3cccc3C2=O)cc1,-4.7%,-4%,-2.73%,6.4%,1.97%,-3.7%,3.7%,-2.44%,-10.6%,-17.9%,-2.6%
CCS(=O)(=O)N1Cc2nccn2CC(Cn2nc(C)nc2C)C1 (configuration not stated),-2.08%,13.5%,-5.79%,32.6%,4.2%,19.6%,16.9%,-17.4%,5.38%,18.5%,-4.54%
CCc1ncc2c(n1)CN(CC(=O)NCCOc1ccccc1)CC2,-4.72%,7.89%,-23.5%,-1.72%,1.21%,-1.44%,-5.84%,-22.3%,11.3%,6.17%,1.38%
CCC(C)c1noc(C2CCN(C(=O)c3cccnc3)CC2)n1 (configuration not stated),-3.05%,7.79%,0.731%,6.36%,-0.0983%,-9.65%,14.8%,-14.3%,5.38%,11.1%,-2.94%
